# Compounds with a hit are over-represented: about 0.3% of the library has one in this group of screens.
# NPYLR7 ag: agonists of mosquito NPYLR7 receptor, primary screen, cell-based, Aedes aegypti, calcium fluorescence, mosquito biting behavior; hit rate 0.15% among 270,000; activation, % at 10 µM; HEK293T NPYLR7/Galpha15, GCaMP6s calcium fluorescence; in the data active = activation above about 40%;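 note: 0% = vehicle and 100% = reference agonist at the receptor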
# hcGAS inh: Primary biochemical luminescence assay for human cyclic GMP-AMP synthase inhibitors; inhibition, % at 12.5 µM; recombinant h-cGAS, ATP depletion, Kinase-Glo luminescence; hit rate 0.081% among 290,000; Q8N884;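 note: 0% = vehicle reaction and 100% = reaction without DNA for no activity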
# mcGAS inh: cyclic GMP-AMP synthase inhibitors, mouse, primary biochemical chemiluminescence; recombinant cGAS, Kinase-Glo ATP depletion luminescence; inhibition, % at 12.5 µM; hit rate 0.15% among 160,000; AID 1259399, 2018;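 note: 0% = negative control wells and 100% = reference inhibitor with no enzyme activity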
# Target sequence (Q8C6L5 whole entry, looked up): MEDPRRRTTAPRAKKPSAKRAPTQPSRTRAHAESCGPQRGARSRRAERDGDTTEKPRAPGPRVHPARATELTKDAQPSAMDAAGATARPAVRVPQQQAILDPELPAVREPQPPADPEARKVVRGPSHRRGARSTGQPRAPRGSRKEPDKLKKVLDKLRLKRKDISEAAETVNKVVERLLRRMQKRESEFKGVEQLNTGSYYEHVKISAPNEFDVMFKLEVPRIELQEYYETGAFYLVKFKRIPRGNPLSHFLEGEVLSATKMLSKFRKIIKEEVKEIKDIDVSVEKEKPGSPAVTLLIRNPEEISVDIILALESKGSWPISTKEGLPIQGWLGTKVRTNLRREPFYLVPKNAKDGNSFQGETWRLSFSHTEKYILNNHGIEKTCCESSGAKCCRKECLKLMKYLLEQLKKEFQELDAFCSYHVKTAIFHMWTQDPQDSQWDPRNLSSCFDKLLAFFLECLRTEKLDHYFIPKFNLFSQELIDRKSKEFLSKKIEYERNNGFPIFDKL
# An asterisk follows results filed as active; x = not tested or not shown; ! = not active in a repeat. Cut-off read from the data, not from the text of the source, unless noted: active = inhibition above about 40%; inactive = the rest.
SMILES,NPYLR7 ag,hcGAS inh,mcGAS inh
CCN1CCc2c(sc(NC(=O)c3ccco3)c2-c2nc3ccccc3s2)C1,9.0,37.8,39.2
Cc1c(Cc2ccccc2)c(=O)n2c([nH]c3ccccc32)c1C#N,4.3,-2.3,x
O=C(CCl)N1CCCc2cc([N+](=O)[O-])ccc21,2.5,1.1,95.8*
COc1ccc(-c2nn(-c3ccccc3C)cc2CN2CCCC(CNC(C)=O)C2)cc1F (stereo unspecified),11.6,-11.8,-12.7
O=c1cc(-c2ccccc2)oc2c(O)c(O)ccc12,-1.4,71.5*,x
Cc1ccc(/C=C2/Oc3cc(O)ccc3C2=O)s1,165.2*,6.0,-8.9
O=C(CNC(=O)c1ccc(F)c(F)c1)Nc1ccnc2ccnn12,9.5,-4.8,x
C#CCOCC(O)CN(Cc1ccc2c(c1)OCO2)Cc1cc(C)ccc1C (stereo unspecified),23.0,-0.3,-3.7
O=C(Nc1ccc(Cl)cc1)N1CCCN(C2CC2)CC1,1.5,-8.2,x
COc1ccc(NS(=O)(=O)c2ccc(F)cc2)c(C)n1,-2.0,-9.4,x
CN1C(=S)N(CCCN2CCOCC2)C(=O)/C1=C\c1ccc2c(c1)OCO2,17.4,-5.7,-6.9
O=S(=O)(c1ccccc1)c1ccccc1Nc1ccccc1,-0.3,77.9*,x
CCCCCCCCCCCC(=O)N1CCN(C(=O)CCCCSc2nnc(Cc3ccccc3)n2-c2ccc(Cl)c(Cl)c2)CC1C (stereo unspecified),-0.4,3.7,-1.3
Cc1cccc(CN2CCN(c3cccc(Cl)c3)C(=O)C2C)c1 (stereo unspecified),-1.3,-4.6,-4.8
Cc1ccc(-c2nc3nc(N)n(C)c(=O)c3[nH]c2=O)cc1,135.9*,-5.6,-8.0
CC1(C)CC[C@]2(C)CC[C@]3(C)C(=CCC4[C@@]5(C)CC[C@H](O)C(C)(C)C5CC[C@]43C)C2C1 (stereo partly specified),x,-5.2,-3.4
O=C1NC(=S)NC(=O)C1=Cc1ccc(-c2cc([N+](=O)[O-])ccc2O)o1,-15.6,51.2*,42.1*
Cc1cccc(N2C(=O)C(c3c(-c4ccccc4)[nH]n(C)c3=O)=C(N3CCCC3)C2=O)c1,2.2,-7.4,-8.6
CNc1cc(-c2ccc(CN)cn2)c2cc[nH]c2n1,24.3,-2.3,-10.4
O=c1c(C=NC2CC2)c(-c2ccccc2)[nH]n1-c1nc2ccccc2s1,2.9,59.5*,3.1
O=C(NCCN1CCCCC1)c1ccc(CSc2nc(Cl)cc(N3CCCC3)n2)cc1,4.9,-5.6,-4.1
CCCCCNC(=O)CC(c1ccc(C)cc1)c1cn(C)c2ccccc12 (stereo unspecified),x,-1.3,-8.1
CC(=O)NN1C(=O)/C(=C\c2ccc(O)cc2)SC1=S,81.0*,-7.7,-8.4
Cc1ccc(-n2nnnc2CNC(=O)c2cccc3ccccc23)cc1,-3.9,0.7,-1.6
Cc1nc(=O)c(-c2ccccc2)c(C)n1-c1ccccc1O,80.2*,-3.4,-5.5
SMILES,NPYLR7 ag,hcGAS inh,mcGAS inh
CN(Cc1cc2ccccc2[nH]c1=O)Cc1ccnc2ccccc12,0.9,-4.3,x
Cc1ccc2c(=O)c3ccccc3n(CCCN)c2c1C,-2.2,70.8*,x
O=C(CNC(=O)C12CC3CC(CC(C3)C1)C2)NCc1cc2ccccc2[nH]1,3.7,-9.5,x
COc1cc(-c2cc(=O)c3c(O)c(OC)c(OC)c(OC)c3o2)cc(OC)c1OC,-3.0,-0.5,x
N[C@@H](Cc1cc(-c2ccc(Cl)cc2Cl)cc(CP(=O)(O)O)c1O)C(=O)O,-13.1,53.4*,x
CCOC(=O)CCCSc1nnc(-c2ccc(F)cc2)n1-c1ccc(C)cc1,-6.3,-8.6,-7.5
CCOC(=O)C1(Cc2ccccc2Cl)CCN(Cc2ccc(NC(C)=O)cc2)CC1,1.4,-9.4,x
Cc1ccc(S(=O)(=O)N(CCC#N)C2CC2)c(F)c1,13.5,-13.7,x
CCc1ccccc1-n1c(=O)c2ccccc2n(C(CC)C(=O)Nc2ccc(OC)c(OC)c2)c1=O (stereo unspecified),-2.2,-3.4,-3.9
CC(C)Sc1nc(=O)n(CCO)c2c1CCCC2,-6.7,-8.8,-9.7
COCCN(Cc1cccc(OC)c1)CC(O)COc1ccc(OC)cc1 (stereo unspecified),11.3,-1.2,-2.5
OC1CCC(NCc2cccc(-c3ccccc3)c2)CC1 (stereo unspecified),2.3,-3.9,x
COc1ccc(-c2cnn(CCC(N)=O)c2)c(C)c1,47.3*,-0.3,x
N#C/C(=C/c1ccc(N2CCCCC2)cc1F)c1ccc(C(=O)O)cc1,-1.3,-0.4,-4.9
NC(Cc1ccc(Cl)cc1)C(=O)O (stereo unspecified),-6.9,-2.6,-4.8
Cc1cccc(-c2nc3cc(C)ccn3c2Nc2c(C)cccc2C)c1,-4.1,4.7,-0.5
CCC(=O)N(C)c1nnc(C23CC4CC(CC(C4)C2)C3)s1,2.7,-3.6,-2.4
Cc1ccc(-n2[nH]c(C(=O)Nc3ccnc4ccnn34)cc2=O)cc1,-0.5,68.0*,-7.2
C=c1c(C#N)c2[nH]c(N)c(C#N)c(C)c-2/c1=C\c1ccc(C(=O)OC)cc1,7.2,-3.9,-0.8
COc1cc(CNCCN(C)C)cc2c1OCO2,1.8,-7.5,-4.1
CCN1C(=O)N(Cc2cccc3ccccc23)C(=O)C12CCN(Cc1ccc(SC)cc1)CC2,15.9,-23.6,-7.3
N#Cc1c(N)oc2c3c(c(O)cc12)C(=O)c1ccccc1C3=O,2.2,48.3*,x
COc1cc([N+](=O)[O-])ccc1NC(=O)COC(=O)c1c(C)oc(C)c1C,2.7,-6.1,x
NC(=S)N/N=c1\oc2cc(O)ccc2cc1-c1nc2ccccc2[nH]1,66.7*,1.2,x
Cc1cccc2[nH]c(CCNC(=O)c3cc(C(C)C)on3)nc12,3.5,72.6*,-9.1
SMILES,NPYLR7 ag,hcGAS inh,mcGAS inh
C=CCn1c(O)c(C=Nc2ccccc2)sc1=S,-3.1,-2.8,-6.0
CC(C)C(C(=O)O)N1C(=O)/C(=C/c2ccc(N(C)C)cc2)SC1=S (stereo unspecified),54.2*,-3.1,-6.9
Cc1csc(N2C(=N)SC(c3ccccc3)C2=O)n1 (stereo unspecified),1.2,-3.0,-1.2
Cn1c(-c2ccncc2)nn(CN2CCN(c3ccccc3)CC2)c1=S,8.1,-4.3,x
CCn1cc(C(CC(=O)N2CCN(Cc3ccc4c(c3)OCO4)CC2)c2cccc(C)c2)c2ccccc21 (stereo unspecified),x,-6.1,-6.4
CCOC(=O)N1CCN(c2ccc(/C=C(\C#N)c3nc4ccccc4s3)o2)CC1,4.9,-7.3,x
Clc1ccc(N2CCN(N=Cc3ccccc3Br)CC2)cc1,6.2,-5.3,-7.7
CCCCc1ccc(C(=O)CSc2nc(C)cc(C)c2C#N)cc1,-2.7,-2.2,-5.1
O=c1c(O)c(-c2ccc(O)cc2O)oc2cc(O)cc(O)c12,5.0,-6.6,6.9
O=C1NN=C(c2ccccc2)C/C1=N/Nc1ncnc2ccccc12,6.6,-1.5,-9.0
O=C1NC(=S)SC1=Cc1ccc(F)c(F)c1,5.9,12.5,36.4
O=C(c1snc2c(=O)n(Cc3ccccc3)c(=O)[nH]c12)N1CCSCC1,64.6*,-2.0,x
COc1ccc(C2CCCCCN2C(C(=O)N(C)C)c2ccccc2)cc1 (stereo unspecified),6.4,-8.8,x

# Screening data from PubChem.
